Compound activity as filed in PubChem.
USP28 block: blocks human USP28 ubiquitin-rhodamine cleavage; Q96RU2; inhibition, % at 25 µM; 3% of 47,000 active; purified USP28, Ub-rhodamine cleavage fluorescence, 30 min
USP30 block: blocks human USP30 ubiquitin-rhodamine cleavage; purified USP30, Ub-rhodamine cleavage fluorescence; AID 1645860; Q70CQ3; inhibition, % at 25 µM; 5.3% of 47,000 active
USP17 block: blocks human USP17 ubiquitin-rhodamine cleavage | A8MUK1 | inhibition, % at 50 µM | 6.5% of 47,000 active | purified USP17, Ub-rhodamine cleavage fluorescence, 3 h
OTUD3 inh: blocks human OTUD3 ubiquitin-rhodamine cleavage. purified OTUD3, Ub-rhodamine fluorescence, 2 h. inhibition, % at 25 µM. 0.7% of 47,000 active
Target sequence (Q5T2D3 whole entry, looked up): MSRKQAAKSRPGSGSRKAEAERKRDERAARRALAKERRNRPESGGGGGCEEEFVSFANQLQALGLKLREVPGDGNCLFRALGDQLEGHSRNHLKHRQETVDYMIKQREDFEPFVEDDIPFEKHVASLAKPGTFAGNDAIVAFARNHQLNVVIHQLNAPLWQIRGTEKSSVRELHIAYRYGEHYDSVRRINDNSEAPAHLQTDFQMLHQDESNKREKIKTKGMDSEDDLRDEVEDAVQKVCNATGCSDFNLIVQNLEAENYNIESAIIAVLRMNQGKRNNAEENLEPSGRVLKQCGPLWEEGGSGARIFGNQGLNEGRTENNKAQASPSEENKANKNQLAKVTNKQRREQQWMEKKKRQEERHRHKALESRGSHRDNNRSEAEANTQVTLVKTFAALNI
Each line names hits and unclear results; the compound was inactive in the other large screens. Hits are enriched below; roughly 11% of the tested compounds scored in any of these assays. No stated cut-off is given here; in the data, active means inhibition above about 30%; inactive means the rest.

O=S(=O)(c1cccc(F)c1)N1CCN(c2nnnn2-c2ccccc2)CC1	USP17 block 30, OTUD3 inh 41
CCc1ccccc1NC(=O)N1CCC(c2nc3c(nnn3Cc3ccc(F)cc3)c(=O)[nH]2)CC1	none
O=C(COC(=O)c1ccco1)c1ccc(-n2nncc2-c2ccco2)cc1	none
COc1ccccc1-c1cc(CNCCN)n(Cc2ccc3ccccc3c2)n1	USP28 block 30.4, USP30 block 44.5
Cc1ccc(S(=O)(=O)NCCn2c(N)c(C#N)c3nc4ccccc4nc32)cc1	USP17 block 40
O=S(=O)(c1cccc(F)c1)N1CCC2(CC1)CC2c1nnc(-c2cccc(F)c2)o1 (stereo not drawn)	none
COc1cccc(NC(=O)C(OC(=O)c2ccc3c(=O)n4c(nc3c2)CCCCC4)c2ccccc2)c1 (stereo not drawn)	none
O=C(NCc1ccc(F)cc1)c1cc(-n2cnnn2)ccc1Cl	USP28 block 30, USP30 block 30, USP17 block 67
Cc1ccc2[nH]c3c(N4CCSCC4)ncnc3c2c1	none
COc1ccc(CCNC(=O)c2ccc(CSc3nc4ccncc4[nH]3)cc2)cc1OC	USP28 block 33.5
O=C(CCc1ccccc1)N(Cc1cccnc1)c1nc2cc3c(cc2s1)OCO3	none
COc1ccc(CNC(=O)CN2C(=O)CC(c3ccccc3)=Nc3ccccc32)cc1	USP17 block 83
O=C(c1ccc2cc[nH]c2c1)N1CCC2(CC1)N=C(c1ccccc1)NO2	USP17 block 33.9
COc1ccc(OC)c(CCNC(=O)c2ccc(CSc3nc4ccncc4[nH]3)cc2)c1	none
CCCN1C=NS(=O)(=O)c2cc(C(=O)Nc3cc(Cl)ccc3OC)ccc21	USP30 block 35
O=C(O)Cc1ccccc1C(=O)Nc1ccc2c(c1)CCC2	none
Cc1nnc(C(=O)Nc2cccc(C(=O)NCCN3CCCCCC3)c2)s1	none
COc1ccc(-c2cn(-c3ccc(SC(F)F)cc3)c3[n+]2CCC3)cc1OC	USP30 block 30.0
Cc1cccc(C(=O)Nc2noc3nc(C)ccc23)c1	USP17 block 36 (no result: USP28 block, USP30 block)
CCN(c1ccccc1)S(=O)(=O)c1ccc(OC)c(NC(=O)/C=C/c2ccc(S(=O)(=O)N3CCOCC3)cc2)c1	none
CC(C)NC(=O)c1cccc(-c2noc(-c3cccc4[nH]ccc34)n2)c1	none
O=C(CCCn1c(=O)[nH]c2ccccc2c1=O)N1CCN(c2ccc(Cl)cc2)CC1	USP30 block 41
Cc1cccc(NC(=O)[C@@H]2CCCN2C2=NS(=O)(=O)c3ccccc32)c1C	USP30 block 31.6, USP17 block 34.8
Cc1ccc(-c2c[nH]cc2C(=O)c2ccc(Br)cc2)cc1	none
COc1ccc(S(=O)(=O)N2Cc3ccccc3N(C)C(C)C2)cc1 (stereo not drawn)	none
O=C(Cn1cnc2c(cnn2-c2ccccc2)c1=O)Nc1cccc([N+](=O)[O-])c1	USP17 block 42
C=C(NC(=O)C(=C)NC(=O)c1ccc2c(n1)-c1coc(n1)C(=C)NC(=O)C(=C)NC(=O)c1nc(oc1C)C(=C)NC(=O)C(C(C)(C)O)NC(=O)C(=C)NC(=O)c1nc(oc1C)/C(=C/C)NC(=O)C(C(C)O)NC(=O)c1csc-2n1)C(N)=O (stereo not drawn)	USP17 block 36.2
O=C(Nc1nc2c(s1)COCC2)c1cc(-c2ccco2)[nH]n1	USP28 block 64.0, USP17 block 72.9, OTUD3 inh 64.0
Cc1ccc(C2=NC3(CCN(C(=O)c4ccc5cc[nH]c5c4)CC3)ON2)cc1	none
CC(C)CNc1nc2c(cc1C(=O)NCC1CC1)CCNCC2	USP30 block 45
O=C(Nc1nc2c(s1)CCC2C(=O)NCc1ccncc1)c1ccccc1 (stereo not drawn)	none
O=C(CN1C(=O)[C@H]2CCCN2c2ncccc21)NCc1cccc(C(F)(F)F)c1	none
CCc1nc2c(C#N)c(-c3ccc(Cl)cc3)ccn2n1	USP28 block 41, USP30 block 83, USP17 block 66, OTUD3 inh 32
O=C(COC(=O)C(c1ccccc1)c1ccccc1)NCc1ccccc1	USP30 block 34
CC(=O)c1ccc(N2CCN(C(=O)Cn3c(=O)[nH]c4ccccc4c3=O)CC2)cc1	USP17 block 42 (no result: USP28 block, USP30 block)
CC1=C(C(=O)NC2CC2)C2(CCCCCC2)OC1=O	none
Cc1ccc(NC(=O)c2ccccc2)c(=O)n1CC(=O)N1CCCC1	none
CCCCNC(=O)Cc1c(C)[nH]n(-c2nc(C)c(C)s2)c1=O	none
O=C1CC(C(=O)Nc2ccccc2)N=C(N2CCN(c3ccccc3F)CC2)N1 (stereo not drawn)	USP30 block 33.2
COc1ccccc1NS(=O)(=O)c1ccc2oc(SCC(=O)N3CCc4ccccc4C3)nc2c1	none
CC(C)(C)C1CCC(C(=O)OCC(=O)Nc2ccc([N+](=O)[O-])cc2C#N)CC1 (stereo not drawn)	none
CN1CCc2c(sc3nc(SCC(=O)Nc4nccs4)nc(N)c23)C1	USP17 block 38 (no result: USP28 block, USP30 block)
Cn1c(=O)n(CC(=O)N2CCCCCC2)c(=O)c2cnc(-c3ccc(Cl)cc3)nc21	none
Cc1ccc(NC(=O)c2cc(C(C)C)on2)cc1C	USP28 block 42
CCOC(=O)c1cnn(-c2nc(-c3ccccc3)c(S(=O)(=O)c3ccc(Cl)cc3)s2)c1C(F)(F)F	none
C[C@]12C(=O)N(Cc3ccco3)CC(=O)N1CC(c1ccc(Br)cc1)c1c2[nH]c2ccccc12 (stereo partly drawn)	USP17 block 34
CSCC[C@H](NC(=O)[C@@H]1Cc2c([nH]c3ccccc23)C2c3ccccc3C(=O)N21)C(=O)NCc1ccc(F)cc1 (stereo partly drawn)	none
COc1ccccc1NC(=O)CNC(=O)c1nn(-c2ccc(OC)c(OC)c2)c(=O)c2ccccc12	USP17 block 68
CCc1ccc(NS(=O)(=O)c2c[nH]c3ccc([N+](=O)[O-])cc23)cc1	USP30 block 66, USP17 block 60
Cc1ccc(OC(=O)c2ccno2)cc1	none
CC(=O)Nc1ccc(C(=O)NCc2ccccc2F)c(N2CCCCC2)c1	USP28 block 37
O=C(Nc1ccccc1)Nc1nccn(-c2ccc3c(c2)CCC3)c1=O	USP30 block 39, USP17 block 30
O=S(=O)(c1ccccc1)N1CCc2nc3ccccc3n2CC1	none
Cc1ccc(-c2nnn(CC(=O)N(c3ccc(C4CCCCC4)cc3)C(C(=O)NC3CCCCC3)c3ccc(F)cc3)n2)o1 (stereo not drawn)	USP17 block 33
O=C(c1cc(C2CC2)[nH]n1)N1CCCCC1	none
COc1cc(-c2nc3n(n2)C(c2cccc(O)c2)C2=C(CCCC2=O)N3)cc(OC)c1OC (stereo not drawn)	none
Cc1ccc(-c2nc(NC(=O)c3c(-c4ccccc4)noc3C)sc2C)cc1Cl	none
Cc1sc(NC(=O)c2ccc3ccccc3n2)nc1-c1ccc(F)cc1	USP17 block 35.1
CCc1ccc(NC(=O)COc2ccc(-c3nc(CC)no3)cc2)cc1	none
C=C(C)CSc1nc(Cc2ccccc2)nc2sc3c(c12)CC(C)(C)OC3	USP28 block 33.3
